HTT aggregate: mutant huntingtin aggregation inhibition; PC12 HttQ103-GFP aggregates, Acumen cytometry, 40 h; Potency, µM (series often up to 46.1 µM), inactives show top-dose activity change, negative = inhibition, actives largely listed as inhibitors; hit rate 1.1% among 220,000; AID 1688; further: potency means the concentration at half of the fitted maximal effect; on the % scale 0 is the no-effect control and ±100 the full control effect; nearly all actives have a fitted effect of over 60% in size
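PC12 cells with ecdysone-inducible HTT exon1 Q103-GFP, induced by 100 nM tebufenozide, given compounds in a concentration series. GFP aggregates (1–25 um, 6 SD above background) counted in lysates by laser-scanning cytometry, 488 nm excitation.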
CBFb-RUNX1 inh: inhibitors of human CBF-beta and RUNX1 interaction. Q01196+Q13951. AlphaScreen CBFb-His/RUNX1-biotin binding, biochemical. Potency, µM (top dose mostly 59.8 µM), for the others: at the highest dose activity, negative = inhibition, hits mostly inhibitors. 230,000 tested, under 10 active. AID 1477; further: % of control where 0% means no effect
Target sequence (Q01196 whole entry, looked up): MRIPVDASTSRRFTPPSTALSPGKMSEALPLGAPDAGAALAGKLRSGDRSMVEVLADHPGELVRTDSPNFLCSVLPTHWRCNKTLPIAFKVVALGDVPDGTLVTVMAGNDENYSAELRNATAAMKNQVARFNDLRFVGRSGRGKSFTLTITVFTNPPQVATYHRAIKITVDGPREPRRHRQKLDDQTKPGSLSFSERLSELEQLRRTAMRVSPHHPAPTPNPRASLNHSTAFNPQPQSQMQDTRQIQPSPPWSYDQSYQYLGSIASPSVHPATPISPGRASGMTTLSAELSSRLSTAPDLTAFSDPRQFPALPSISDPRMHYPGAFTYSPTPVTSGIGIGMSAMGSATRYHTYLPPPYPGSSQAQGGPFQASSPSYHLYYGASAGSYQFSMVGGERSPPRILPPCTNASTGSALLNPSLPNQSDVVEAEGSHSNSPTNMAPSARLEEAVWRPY
Target sequence (Q13951 whole entry, looked up): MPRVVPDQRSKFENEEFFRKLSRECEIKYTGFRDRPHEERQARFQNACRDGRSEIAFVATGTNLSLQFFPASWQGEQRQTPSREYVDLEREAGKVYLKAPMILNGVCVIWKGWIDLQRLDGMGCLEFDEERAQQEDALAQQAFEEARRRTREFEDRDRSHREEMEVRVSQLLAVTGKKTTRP
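Room-temperature protein-protein interaction test with 30 nM each of His-tagged CBF-beta and biotinylated RUNX1, 15 min with compound, then 90 min with nickel plus streptavidin beads. Signal read in AlphaScreen mode.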
HTT cytoprotect: Huntington cell model cytoprotection by ATP luminescence. PC12 HTT-Q103 induced, cytoprotection, ATP luminescence, 40 h. Potency, µM (highest dose often 56.4 µM), for the others: cytoprotection (ATP increase), actives largely listed as activators. hit rate 0.14% among 230,000; further: potency means the concentration at half of the fitted maximal effect; % of control where 0% means no effect; nearly all actives have a fitted effect of over 45% in size
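Rat PC12, Q103 Htt exon1-GFP fusion, ecdysone promoter; tebufenozide inducer 100 nM final; compound titration; qHTS, 1500 cells/well; ATPlite luminescent read.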
KDM4E inh: JMJD2E (human) inhibition | B2RXH2 | JMJD2E catalytic domain, FDH-coupled NADH fluorescence (FDH is formaldehyde dehydrogenase) | Potency, µM (highest dose often 57.1 µM), without a hit: top-dose activity change, negative = inhibition, most hits filed as inhibitors | hit rate 1.6% among 230,000; active means well fitted inhibition curve with a large enough effect, not every such curve was filed as active; inconclusive means small, poorly fitted or top-dose-only effect, or another doubt; inactive means no such curve, though single readings can be large or run the other way;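 further: potency means the concentration at half of the fitted maximal effect; 0% = wells with enzyme and -100% = buffer wells without enzyme; nearly all actives have a fitted effect of over 50% in size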
ALDH1A1 inh: ALDH1A1 (human) enzyme inhibition; P00352; Purified ALDH1A1, NADH fluorescence, propionaldehyde substrate; Potency, µM (series often up to 75.3 µM), for the others: top-dose activity, negative = inhibition, usual class: inhibitors; hit rate 7.3% among 220,000; active means well fitted inhibition curve with a large enough effect, not every such curve was filed as active; inconclusive means small, poorly fitted or top-dose-only effect, or another doubt; inactive means no such curve, though single readings can be large or run the other way;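 further: potency means the concentration at half of the fitted maximal effect; plate controls were no enzyme wells and a reference inhibitor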
HPGD block: blocks human HPGD enzyme activity | Potency, µM, without a hit: top-dose activity change, negative = inhibition, actives largely listed as inhibitors | AID 894 | P15428 | purified HPGD, NADH fluorescence kinetic, PGE2 substrate | hit rate 4.3% among 150,000; active means well fitted inhibition curve with a large enough effect, not every such curve was filed as active; inconclusive means small, poorly fitted or top-dose-only effect, or another doubt; inactive means no such curve, though single readings can be large or run the other way; further: potency means the concentration at half of the fitted maximal effect; on the % scale 0 is the no-effect control and ±100 the full control effect
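20 nM HPGD preincubated 15 min at room temperature with compound in 50 mM Tris-HCl pH 8, 0.01% Tween 20. Started with 1 mM NAD+ and 30 uM prostaglandin E2; NADH fluorescence (360/450 nm) read 5 times over 30-s intervals, last minus first.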
* hit, by the source's call; u = inconclusive; x = no result shown; [ ] = dose if it differs, or a comment. This is a sample that favours compounds with a hit; in the whole collection about 9.8% have one here. Unless noted, the call rests on the fitted dose curve; in most records, active means well fitted curve in the direction sought with a large enough effect; inconclusive means small, poorly fitted or top-dose-only effect, or another doubt; inactive means no such curve, though single readings can be large; an effect the other way counts as inactive or inconclusive.

SMILES	HTT aggregate	CBFb-RUNX1 inh	HTT cytoprotect	KDM4E inh	ALDH1A1 inh	HPGD block
CC1Cc2ccccc2N1C(=O)CNc1cccc(S(=O)(=O)N2CCCC2)c1 (stereo unspecified)	6%	0%	u	-3%	20µM*	x
COc1cc(NC(=S)Nc2ncccc2C)cc(OC)c1OC	10%[9.22 µM]	2%	14%	-7%	18µM*	x
O=C(CN1CCOCC1)n1c2ccccc2c2ccccc21	2.8µM*	-1%	-8%[10 µM]	6%	5%	-2%
CCc1ccccc1NC(=O)CCN1C(=O)C2C3CCC(C3)C2C1=O (stereo unspecified)	1%	-1%	-3%	3%	u	x
CCc1ccc(S(=O)(=O)/N=C2/C=C(Sc3ncn[nH]3)C(=O)c3ccccc32)cc1	3.5µM*	u	-80%[10 µM]	3.5µM*	5µM*	1.6µM*
CCOC(=O)c1c(-c2ccc(OC)cc2)csc1NC(=O)CNCc1ccco1	10%	-3%	-26%	-1%	u	u
Nc1ccccc1NC1CCCCC1	18%	-30%	u	14µM*	3%	x
COc1ccc(S(=O)(=O)NCc2cccs2)cc1	-21%	-12%	u	-10%	10µM*	-19%
CCOc1ccc(/C=N/NC2=NCCCCC2)cc1	-2%	12%	-37%	0%	-3%	x
CCCNC(=O)C(Cc1ccccc1)NS(=O)(=O)c1ccc2c(c1)CCC(=O)N2 (stereo unspecified)	10%	0%	6%	4%	-13%	5%
COc1ccccc1N=C1SCC(=O)N1c1ccccc1OC	16%	-1%	x	-9%	20µM*	u
O=C(CCc1nc(-c2ccccc2)no1)NC1CCCCC1	5%	6%	-11%	0%	u	18µM*
C=CCN=c1scc(-c2ccco2)n1/N=C/c1ccc(O)c(O)c1O	23%[9.22 µM]	u	-33%[10 µM]	11µM*	x	x
O=C(c1nn2c(C(F)(F)F)cc(-c3ccco3)nc2c1Br)N1CCCc2ccccc21	u	4%	-10%[10 µM]	-19%	7.9µM*	-26%
CCN1CCCC1CNC(=O)Cn1cnc2sc(C)c(S(=O)(=O)N3CCC(C)CC3)c2c1=O (stereo unspecified)	-3%	3%	10%[10 µM]	-12%	6%	-15%
CCc1c2c(nc3cccc(C(C)C)c13)-c1cccc(=O)n1C2	x	8%	-40%	u	u	u
COCCCNC(=O)CN1CCN(Cc2ccc(Cl)cc2)C1=O	-9%	0%	-10%	-2%	7%	-4%
O=C(Nc1ccc(C(=O)O)cc1)/C(=C\c1ccc([N+](=O)[O-])cc1)NC(=O)c1ccc(Br)cc1	3%	0%	-5%	3%	u	x
CCOC(=O)Nc1sc2c(c1C#N)CCC(C)C2 (stereo unspecified)	6%	3%	-9%[10 µM]	-6%	u	-9%
NC[C@H]1O[C@H](n2cnc3c(N)ncnc32)C[C@@H]1O	x	x	-5%[10 µM]	x	-6%[13.5 µM]	-11%
CC(C)(C)NCc1cc2ccccc2[nH]c1=O	4%[9.22 µM]	-5%	-21%	u	20µM*	u
O=C(N/N=C/c1ccccc1)c1ccc(N2CCOCC2)c([N+](=O)[O-])c1	11%	1%	x	4%	u	-26%
COCC(C)NC(C(=O)Nc1ccc(C)c(Cl)c1)c1ccccc1 (stereo unspecified)	6%	8%	5%	-3%	u	-11%
COCCN(C(=O)C(F)(F)F)C(C(=O)NC1CCCCC1)c1ccco1 (stereo unspecified)	-2%	-3%	-2%	7%	4.7µM*	-11%
Cc1ccc(S(=O)(=O)N(C)C)cc1NC(=O)c1ccncc1	-16%	9%	x	14%	u	x
SMILES	HTT aggregate	CBFb-RUNX1 inh	HTT cytoprotect	KDM4E inh	ALDH1A1 inh	HPGD block
Clc1nc(-c2cccnc2)nc2scc(-c3ccccc3)c12	-21%	-7%	-20%[10 µM]	u	u	20µM*
COc1ccc(C(=O)[C@]2(C)C=C(c3ccc(OC)cc3)[C@H](C)C2)cc1	x	-7%	35µM*	-7%	2%	-7%
COc1ccccc1CCn1c(=O)c(-c2cc(F)cc(F)c2)nc2cncnc21	x	x	24%	x	u	u
CCc1c(C)sc(NC(=O)CSc2nc3c(c(C(F)(F)F)n2)CCc2ccccc2-3)c1C#N	-10%	10%	-1%[10 µM]	1%	22µM*	22µM*
CCOc1nc(NCc2ccco2)nc(Nc2ccccc2F)n1	-8%	8%	-8%[10 µM]	14%	8%	-14%
CCN(CC)c1ccc(C2CC(=O)Nc3cc(OC)c(OC)cc32)cc1 (stereo unspecified)	-21%	-16%	-4%	6%	13µM*	-10%
O=[N+]([O-])c1ccc(/C([O-])=C(/C(=S)NCc2ccco2)[n+]2ccccc2)cc1	23%	u	5%[10 µM]	14µM*	7.9µM*	x
COc1cccc(/C=N/n2c(C)c3c(C)nnc(C)c3c2C)c1O	x	x	-9%[0.074 µM]	x	x	x
CCCC(c1nnnn1Cc1ccc(F)cc1)N1CCN(CC)CC1 (stereo unspecified)	u	4%	-64%[10 µM]	2%	22µM*	x
O=C1CCC(C(=O)N(c2ccccc2)C2(C(=O)NC3CCCCC3)CCCCC2)N1 (stereo unspecified)	11%	1%	1%	-5%	7.1µM*	x
O=C(NCC1CCCO1)c1cccc(F)c1 (stereo unspecified)	2%	-4%	8%	-3%	5%	22µM*
Cc1cccc(NC(=O)Cn2cccc2)c1	-6%	-5%	22%	4%	1%	-5%
Cc1ccccc1C1CC(=O)Oc2ccc(O)cc21 (stereo unspecified)	x	-4%[89.1 µM]	14%[96.6 µM]	x	20µM*	28µM*
OCCC1CN(Cc2cnc(N3CCOCC3)s2)CCN1C1CCCC1 (stereo unspecified)	10%[9.22 µM]	5%	-9%[10 µM]	-1%	6%	x
Cc1cccc(-n2nnnc2SCC(=O)c2cc(C)n(CC3CCCO3)c2C)c1 (stereo unspecified)	16%	-3%	-20%	1%	7.9µM*	-10%
S=c1[nH]nc(CCSCc2ccccc2)n1-c1ccccc1	21%	1%	-27%	6%	35µM*	x
O=[N+]([O-])c1cc(CN2CCOCC2)c2cccnc2c1O	1%	-12%	x	4%	4%	x
COc1ccc(/C=C2/N=C3CCCCCN3C2=O)cc1OC	1%	6%	14%[10 µM]	-1%	28µM*	-10%
COc1ccc(C(=O)NC(=S)Nc2ccc(NC(=O)c3ccco3)cc2)cc1[N+](=O)[O-]	24%	1%	5%[10 µM]	-4%	-15%	-7%
CCOc1ccc(/C=C/C(O)=C2/C(=O)N(C)C3(C)CC2c2ccccc2O3)cc1OC (stereo unspecified)	u	-1%	-56%	u	u	x
Cc1ccc(/C=N\NC(=O)C2CN(S(=O)(=O)c3ccccc3)CCN2S(=O)(=O)c2ccccc2)cc1 (stereo unspecified)	-5%	-2%	10%[10 µM]	4%	9%	-16%
CCC(=O)N=c1n(C)c2ccccc2n1CCOc1ccccc1	-8%	-20%	x	4%	5µM*	-7%

Source: PubChem BioAssay (National Center for Advancing Translational Sciences (NCATS))
